# Experimental data: PubChem BioAssay (NCATS)
# Where “and” joins values, the source holds several entries; their conditions need not be identical. Identical values can stand only once. Results filed as inconclusive are left out. Calls of active or inactive are those of the source. Calls come from the whole dose curve; as a rule, active = well fitted curve in the direction sought with a large enough effect; inconclusive = small, poorly fitted or top-dose-only effect, or another doubt; inactive = no such curve, though single readings can be large; an effect the other way counts as inactive or inconclusive.
# Key:
# [1] = Primary qHTS for inhibitors of nuclear receptor binding SET domain protein 2 (NSD2) in an isogenic RCH-ACV NSD2 p.E1099K mutant (9B) (AID 1645876)
# [2] = Primary qHTS for inhibitors of nuclear receptor binding SET domain protein 2 (NSD2) in an RCH-ACV wild type WT cells (2C) (AID 1645877)
# Note: nearly all actives have a fitted effect of over 70% in size.
# Potency is the fitted concentration of half-maximal effect.
Structure (SMILES),Potency [1],Potency [2]
CC(=O)NC(C(=O)O[C@H]1CCC(C)(C)[C@@H]2CC=C3C(=O)OCC3(O)[C@@]12C)C(C)C (stereo partly specified),8.01 µM (active),12.7 µM (active)
COc1cc(-n2cnc3cc(-c4ccc(Cl)cc4)sc3c2=O)ccc1OCCN1CCCC1,7.28 µM (active),5.78 µM (active)
CS(=O)(=O)c1ccc(Oc2cc(F)cc(C#N)c2)c2c1[C@H](O)C(F)(F)C2,inactive,inactive
C=C1CC[C@H]2C(=C)CC[C@H]3C(=C)C(=O)O[C@@H]3[C@@H]12,16.3 µM (active),10.3 µM (active)
C/C=C(\C)C(=O)OC1C[C@@]2(COC(C)=O)O[C@H]2/C=C\[C@@]2(C)O[C@@H]2[C@H]2OC(=O)C(COC(C)=O)=C12 (stereo partly specified),8.93 µM (active),5.63 µM (active)
CO[C@H]1[C@@H](O)[C@H](O[C@H]2CC[C@@]3(C)C(CCC4C3CC[C@]35COC6(COC(=O)C6)C3CCC45O)C2)O[C@@H](C)[C@@H]1OC1OC(CO)C(OC2OC(CO)C(O)C(O)C2O)C(O)C1O (stereo partly specified),3.88 µM (active),3.88 µM (active)
Cn1ncnc1[C@H]1c2n[nH]c(=O)c3cc(F)cc(c23)N[C@@H]1c1ccc(F)cc1,200 nM (active) and 148 nM (active),28.2 nM (active) and 66.1 nM (active)
CC(C)C[C@@H](N)C(=O)N[C@H]1C(=O)N[C@@H](CC(N)=O)C(=O)N[C@H]2C(=O)N[C@H]3C(=O)N[C@H](C(=O)N[C@H](C(=O)O)c4cc(O)cc(O)c4-c4cc3ccc4O)[C@H](O)c3ccc(c(Cl)c3)Oc3cc2cc(c3O[C@@H]2O[C@H](CO)[C@@H](O)[C@H](O)[C@H]2O[C@H]2C[C@](C)(N)[C@H](O)[C@H](C)O2)Oc2ccc(cc2Cl)[C@H]1O,inactive,inactive
C=C[C@@]1(C)CCC2C(=CCC3[C@]2(C)CCC[C@@]3(C)C(=O)O)C1 (stereo partly specified),inactive,inactive
COc1cccc(-c2cc(F)ccc2C2Cc3nc(N)nc(C)c3C(=O)N2)n1 (stereo unspecified),0.0525 µM (active),0.059 µM (active)
C=C1/C(=C/C=C2\CCC[C@]3(C)[C@@H]([C@H](C)CC[C@@H](O)C(C)(C)O)CC[C@@H]23)C[C@@H](O)C[C@@H]1O,18.3 µM (active),10.3 µM (active)
CCC(C)CC(=O)OC1C(=O)C(CO)=CC(O)C1C(C)C (stereo unspecified),2.58 µM (active),2.9 µM (active)
C=C1CC(=O)C2OC2(C)CC2OC(=O)C(=C)C2C(O)C1OC(=O)/C(C)=C\C (stereo unspecified),3.19 µM (active),2.01 µM (active)
C[C@H](CN(C)C)Oc1nc(Nc2cc3cccc(Cl)c3cn2)cnc1C#N,459 nM (active) and 934 nM (active),409 nM (active) and 934 nM (active)
Cc1ccc(N2CCN(CCC3NC(=O)c4ccccc43)CC2)cc1C (stereo unspecified),inactive,inactive
Cc1nc(NC(=O)N2CCCC2C(N)=O)sc1-c1ccnc(C(C)(C)C(F)(F)F)c1 (stereo unspecified),2.35 µM (active),2.63 µM (active)
C=C1C(=O)O[C@@H]2C[C@]3(C)[C@@H](CCC(C)O)[C@@H]3C[C@H]12 (stereo partly specified),18.3 µM (active),14.5 µM (active)
CN1CCN(c2ccc(OC(F)(F)F)c(Nc3ncc4c(n3)-c3c(c(C(N)=O)nn3CCO)CC4)c2)CC1,57.8 nM (active) and 118 nM (active),72.8 nM (active) and 132 nM (active)
CN1CCN(S(=O)(=O)c2ccc(-c3cnc(N)c(C(=O)Nc4cccnc4)n3)cc2)CC1,0.317 µM (active),0.317 µM (active)
CCN1CCN(Cc2ccc(NC(=O)c3ccc(C)c(Oc4ccnc5[nH]ccc45)c3)cc2C(F)(F)F)CC1,0.713 µM (active),0.713 µM (active)
C=CC(C)(O)CC/C=C(\C)C(=O)OC1C(O)C(CO)OC(OC(=O)C23CCC(C)(C)CC2C2=CCC4C5(C)CCC(OC6OC(COC7OCC(OC(C)=O)C(O)C7OC7OC(COC(C)=O)C(O)C(O)C7OC(C)=O)C(O)C(O)C6OC6OCC(O)C(O)C6O)C(C)(C)C5CCC4(C)C2(C)C(O)C3O)C1OC1OCC(OC2OCC(O)C(OC3OCC(O)C(O)C3O)C2O)C(O)C1O (stereo unspecified),0.792 µM (active),1.25 µM (active)
Cc1cc2c(c(=O)o1)C=C1CC[C@H]([C@H](C)Cn3cnc(=N)c4[nH]cnc43)C[C@@H]1O2,inactive,inactive
O=C(O)C1=CO[C@@H](O[C@@H]2O[C@H](CO)[C@@H](O)[C@H](O)[C@H]2O)[C@@H]2C(CO)=CC[C@H]12,inactive,inactive
